Rows were chosen to be rich in hits. Some 12% of all compounds tested hit in one or more screens of this group.
LASV entry inh: Lassa virus entry inhibition | Lassa virus pseudotype entry inhibition, cell reporter | 300,000 tested, 1.2% active | AID 540256 | Potency, µM (top dose mostly 37.9 µM), for the others: at the top dose activity change, negative = inhibition, most hits filed as inhibitors; calls by dose curve; tested in HEK293 cells; further: potency means the concentration at half of the fitted maximal effect; on the % scale 0 is the no-effect control and ±100 the full control effect; nearly all actives have a fitted effect of over 50% in size
Marburg entry inh: blocks Marburg virus binding to or entry into cells | Marburg virus pseudotyped entry inhibition, cell reporter | Potency, µM (series often up to 37.8 µM), for the others: at the top dose activity change, negative = inhibition, usual class: inhibitors | 300,000 tested, 1.8% active | AID 540276; calls by dose curve; tested in HEK293 cells; further: potency means the concentration at half of the fitted maximal effect; on the % scale 0 is the no-effect control and ±100 the full control effect
Cycloheximide cs: counter-screen hit for Shiga toxin inhibitors, cycloheximide. cell reporter, cycloheximide protein synthesis inhibition counterscreen. max response, %. 300,000 tested, 12% active. AID 2314; in the data active means max response mostly above about 13%, no sharp cut-off; inactive means mostly below about 14%; further: read at 38.3 µM for the half of the compounds with a filed dose; 0% is about no effect
Shiga toxin inh: blocks Shiga toxin action in Vero cells; Vero cells, Shiga toxin protein synthesis inhibition reporter; inhibition, % at 38.7 µM; 290,000 tested, 9.2% active; in the data active means inhibition mostly above about 28%, no sharp cut-off; inactive means mostly below about 43%; further: 0% is about no effect
The depositor's hits bear a star; ? = inconclusive; / = not tested or not shown; [ ] = dose if it differs, or a comment.

SMILES	LASV entry inh	Marburg entry inh	Cycloheximide cs	Shiga toxin inh
COc1ccc(N2C(=O)CSC23CCCCC3)cc1	-11%	1%	-2	2
CCCCCCOC(=O)Sc1nc2ccccc2o1	10%	1%	29*	43*
O=C(/C=C/Nc1ccc([N+](=O)[O-])cc1Br)c1cccc2ccccc12	?	?	20*	42
COc1ccc(/C=N/n2cnnc2SCc2ccc(OC)cc2)cc1	2.5µM*	-13%	1	-12
Cc1ccccc1C(=O)N1CCC(C(=O)N2CCCc3ccccc32)CC1	-17%	-19%	/	/
O=C(Nc1cccc(F)c1)c1ccc2c(c1)OCCO2	?	?	43*	87*
CC(C)N=C(NS(=O)(=O)c1ccccc1)C(Cl)(Cl)Cl	?	?	19*	38*
N/C(=N\OC(=O)C1CCCCC1)c1ccccn1	2%	-9%	31*	86*
O=C(Nc1cccc(S(=O)(=O)N2CCOCC2)c1)c1cc2ccccc2o1	?	1%	1	1
c1ccc(Nc2cccc(Nc3ccccc3)n2)cc1	36%	1%[46.1 µM]	34*	55*
COc1ccc(CCN(C)C(=O)c2ccc(COc3ccccc3)o2)cc1OC	/	/	3	-12
O=C1CC(/C=C/c2ccco2)=Nc2ccccc2N1	15%	3%	-2	-10
COc1ccc(OC)c(NC(=O)c2ccc3c(c2)OCO3)c1	/	/	24*	/
COC(=O)C1=C(C)N(Cc2ccccc2)C(=NCC2CC2)NC1c1ccc(Br)cc1 (stereo not given)	/	-10%[14.2 µM]	/	/
COc1ccc(OC)c(Nc2nc(-c3sc(C)nc3C)cs2)c1	?	?	11	49
CCCCOc1ccc(C(=O)NCCc2cccs2)cc1	/	/	43*	123*
CN(Cc1nc(CCc2ccccc2)no1)Cc1cccs1	4%[46.1 µM]	12%[46.1 µM]	16*	25
Cn1cnnc1SCc1ccc(C(=O)NN)cc1	1%	1%[46.1 µM]	45*	48
O=C(N/N=C/c1ccncc1)c1ccccc1	22%	6%	21*	55*
CC(=NCCc1ccccc1)C1=C(O)CSC1=O	6%	?	28*	14
CCCCCCOc1ccc(CN2CCN(C)CC2)cc1	?	?	41*	134*
O=C(COc1ccc(Cl)cc1Cl)Nc1ccccn1	0.52µM*	?	-11	-23
CC(C)C(=O)Nc1ccc(C(=O)NNC(=O)CCc2ccccc2)cc1	-1%	?	-2	-6
COc1ccc(CCN(C)Cc2ccncc2)cc1OC	-4%	6%	-3	-10
CCC(Sc1nc2nccnc2c(=O)n1Cc1ccc(Cl)cc1)C(=O)NC1CCCCC1 (stereo not given)	2%[46.1 µM]	/	/	/
SMILES	LASV entry inh	Marburg entry inh	Cycloheximide cs	Shiga toxin inh
COC(=O)C1=C(C)N(Cc2ccccc2)C(=O)NC1c1ccco1 (stereo not given)	/	13%[14.2 µM]	/	/
Cc1cccc(-c2noc(-c3ccc(Cl)cc3[N+](=O)[O-])n2)c1	?	?	42*	82*
CC1(C)CC(=O)C2=C(C1)Nc1ccccc1NC2	25%	1%[46.1 µM]	44*	139*
CCC(=O)c1cc(F)c(N2CCN(S(=O)(=O)c3ccc(C)cc3)CC2)cc1C	-24%	?	1	12
COc1cccc(C(=O)c2sc(NC(C)C)nc2N)c1	9%	?	36*	51*
O=C(NCc1cccnc1)Nc1cccc(Cl)c1	/	/	1	4
Cc1[nH]c2ccccc2c1C1N2CC3(C)CN1CC(C)(C2)C3=O (stereo not given)	-9%[46.1 µM]	26%[46.1 µM]	/	/
O=c1[nH]c(-c2cccnc2)nc2sc(-c3ccccc3)cc12	1%	-21%	11	13
COc1ccc(C(=O)ON=C2CCN(c3ccc([N+](=O)[O-])cc3)CC2)cc1	-8%	3%	-2	-20
O=C(COC(=O)c1ccccc1Br)NC1CCCC1	13%[46.1 µM]	?	39*	59*
COc1ncccc1-c1nnn(-c2ccc(Cl)c(Cl)c2)n1	/	/	18*	-6
Cc1nc(C)c(C(=O)N2CCCC(C(=O)c3ccc(Cl)cc3C)C2)s1 (stereo not given)	/	/	-3	-8
CC(C)(C)c1cc(N2CCOCC2)n2ncc(-c3ccc(Cl)cc3)c2n1	?	?	31*	24
CCCCCCC(=O)Nc1ccc(Br)cn1	/	/	30*	50*
CCN(CC)c1ccc(/C=C(\C#N)C(=O)NCc2ccco2)cc1	/	/	36*	43*
Cc1ccc(NC(=O)CCCc2ccccc2)c([N+](=O)[O-])c1	/	/	32*	35*
COc1ccc(C(=O)N/N=C/c2ccc(OC)c(COc3ccc(F)cc3)c2)cc1	-29%	?	19	13
Cc1cc(C(=O)NCCc2ccc(Cl)cc2)no1	-12%[46.1 µM]	?	13	24
COc1ccc(NC(=O)CSCC(=O)Nc2sccc2C#N)cc1	14%[46.1 µM]	19%	/	/
Cc1cccn2cc(CCNC(=O)c3cccs3)nc12	0%	17%	18*	33
COc1ccc(C(C(=O)NC(C)(C)C)N(C(=O)Cn2nnc3ccccc32)c2cccc(C(C)=O)c2)cc1O (stereo not given)	1%	0%[46.1 µM]	0	-3
CC(C)(C)C1CCc2sc(C(=O)NNC(=O)CCl)cc2C1 (stereo not given)	/	/	59*	109*
O=C(COc1ccccc1)Nc1ccccc1Oc1ccccc1	-28%	7%	-2	-3
O=C1CSC2=NCN(c3ccc4c(c3)OCO4)CN12	24%	-1%	35*	96*
Cc1ccc(NP(=O)(c2ccccc2)c2nc3ccccc3s2)cc1 (stereo not given)	/	/	31*	62*
SMILES	LASV entry inh	Marburg entry inh	Cycloheximide cs	Shiga toxin inh
O=C(CCCCCNC(=O)c1ccccc1)N/N=C/c1ccc(O)cc1O	20%	?	-9	-16
Cc1ccc(-c2nc3scc(CCNS(=O)(=O)c4ccc(Oc5ccccc5)cc4)n3n2)cc1	?	/	-8	-14
CCOC(=O)c1ccc(NC(=O)COc2ccc(CNCCO)cc2OCC)cc1	/	10µM*	2	-14
Cc1ccc(C(=O)Nc2cnc3ccccn3c2=O)cc1	0%[46.1 µM]	-20%	41*	103*
NC(=O)c1sc2nc(-c3cccnc3)ccc2c1N	18%[46.1 µM]	?	22*	32*
Cc1cc(NS(=O)(=O)c2ccc(Nc3nc(-c4sc(C)nc4C)cs3)cc2)no1	/	/	-3	15
C/C(=N\NC(=O)c1ccccc1F)c1cccc(NC(=O)c2ccccc2)c1	0%	?	24*	52*
O=C(OCC(=O)c1ccc[nH]1)c1ccccc1	/	/	47*	118*
COc1nc(C)c2cc(C)oc2n1	-4%	3%[46.1 µM]	-4	-5
O=C(NCc1ccccc1)c1noc2c1CCCCC2	55%[14.3 µM]	?	46*	84*
COc1cc(CNC(=O)c2cccc(COc3ccc(Cl)cc3)c2)cc(OC)c1	?	?	52*	113*
Cc1cc(C)c(OCCCON2C(=O)CCC2=O)c(Br)c1	?	24%[46.1 µM]	1	-7
CCOC(=O)Cc1csc(NC(=O)COc2ccccc2OC)n1	3%	0%	-2	20
Cc1ccc(C)c(S(=O)(=O)N2CCC(c3nc4c(nnn4Cc4ccc5c(c4)OCCO5)c(=O)[nH]3)CC2)c1	/	/	2	-11

Bioassay records from PubChem.
